Bioassay records deposited in PubChem by ICCB-Longwood Screening Facility, Harvard Medical School.
The sample as a whole holds a higher share of hits than the screen did.
VACV E9 pol inh: vaccinia E9 polymerase processive synthesis inhibition; AID 493162; actives 0.94% (n = 46,000); normalized absorbance, % (test concentration not listed); in vitro processive DNA synthesis, absorbance read-out; stronger effect = lower value; in the data active means normalized absorbance mostly below about 85%, no sharp cut-off; inactive means mostly above about 86%
* hit, by the source's call.

How did COc1ccc2c(c1)sc(=NC(=O)CSCC(=O)N1CCc3ccccc31)n2C do in these assays?
VACV E9 pol inh: 100

Results for Nc1ccc2c(c1)nc(-c1ccccc1)c1cc(N)ccc12 ?
VACV E9 pol inh: 98

What do the screens show for `O=C1c2ccc(O)c(O)c2C(=O)c2c(O)ccc(O)c21`?
VACV E9 pol inh: 78

What do the screens show for `O=c1c2ccccc2c(C=NCc2ccncc2)c(O)n1-c1ccccc1Cl`?
VACV E9 pol inh: 85

How did COc1ccc2nc(SC(=O)c3ccccc3)nc(C)c2c1 do in these assays?
VACV E9 pol inh: 100

Results for Cc1cc(C)n(C(N)=S)n1 ?
VACV E9 pol inh: 99

What do the screens show for `CC(=O)n1c2ccccc2c2ccccc21`?
VACV E9 pol inh: 67*

How did O=C(O)CN1C(=O)c2cccc3cccc(c23)C1=O do in these assays?
VACV E9 pol inh: 100

How did O=C(Nc1ccccc1-c1nc2ccccc2[nH]1)C1=COCCO1 do in these assays?
VACV E9 pol inh: 92

What do the screens show for `Oc1ccc(N=Cc2ccccc2)cc1-c1nc2ccccc2s1`?
VACV E9 pol inh: 84*

How did N#CC1=C(SCc2ccccc2)SC(c2ccc(C(=O)O)cc2)NC1=O (stereo not drawn) do in these assays?
VACV E9 pol inh: 60*

Results for Oc1ccc(Br)cc1C=NCC12CCC3CC(CC(C3)C1)C2 ?
VACV E9 pol inh: 100

What do the screens show for `CC1(C)CC(=O)CC(=NC2CCS(=O)(=O)C2)C1` (stereo not drawn)?
VACV E9 pol inh: 105

Results for Cn1c2ccccc2c2c3c(c4c5ccccc5n(CCC#N)c4c21)CNC3=O ?
VACV E9 pol inh: 98

How did Cc1cccc(OCC(O)CN2C(C)(C)CCCC2(C)C)c1 (stereo not drawn) do in these assays?
VACV E9 pol inh: 112

How did c1coc(-c2cn3ccc4ccccc4c3n2)c1 do in these assays?
VACV E9 pol inh: 84*

How did OCC(O)Cn1c2ccc(Br)cc2c2cc(Br)ccc21 (stereo not drawn) do in these assays?
VACV E9 pol inh: 65*

What do the screens show for `CCn1c(=O)c2cc(C(=O)NCC3CCCO3)sc2c2ccccc21` (stereo not drawn)?
VACV E9 pol inh: 105

Results for c1ccc(CN2CN=C(Nc3nc4ccccc4s3)NC2)cc1 ?
VACV E9 pol inh: 108

Results for CCCC[C@@H](C=O)NC(=O)[C@H](CC(C)C)NC(=O)[C@H](CC(C)C)NC(C)=O ?
VACV E9 pol inh: 99

How did COc1ccc2cc3cc(C(=O)NCCC(C)C)sc3nc2c1 do in these assays?
VACV E9 pol inh: 102

What do the screens show for `COc1ccc2c(c1)cc1n2CCN2CCN=C12`?
VACV E9 pol inh: 76

How did CCSC1=C(C#N)C(=O)NC(CO)S1 (stereo not drawn) do in these assays?
VACV E9 pol inh: 96

How did COc1ccc2nc(NC(=O)c3cccnc3)sc2c1 do in these assays?
VACV E9 pol inh: 99

What do the screens show for `O=C(CN1C(=O)/C(=C\C=C\c2ccccc2)SC1=S)Nc1ccc(F)cc1`?
VACV E9 pol inh: 98

Results for Cc1ccc(CNC(=O)c2oc3ccccc3c2-n2cccc2)cc1 ?
VACV E9 pol inh: 108

What do the screens show for `CCOC(=O)c1sc2nc(Cc3ccccc3)nc(NCCC3=CCCCC3)c2c1C`?
VACV E9 pol inh: 95

How did CCOC(=O)CSc1nc2c(c(=O)n1-c1ccccc1)SCC2 do in these assays?
VACV E9 pol inh: 100

How did COc1ccc2c(c1)c(C(=O)CSc1ccccc1)c(C)n2C do in these assays?
VACV E9 pol inh: 95

What do the screens show for `CC1CC(C)CN(S(=O)(=O)c2ccc(N)cc2)C1` (stereo not drawn)?
VACV E9 pol inh: 88

What do the screens show for `C[n+]1c(/C=C/Nc2ccccc2)sc2ccccc21`?
VACV E9 pol inh: 75*

How did NC(=O)COC(=O)c1ccccc1C(=O)c1ccccc1 do in these assays?
VACV E9 pol inh: 100

Results for COC(=O)c1cc2ccc3c(c2oc1=O)CN(Cc1ccccc1)CO3 ?
VACV E9 pol inh: 105

Results for CCOC(=O)c1oc2ccccc2c1NC(=O)c1ccc(S(=O)(=O)N(C)C)cc1 ?
VACV E9 pol inh: 104

Results for Cc1nnc(Sc2cc(C(=O)NCCCN3CC(C)CC(C)C3)c3ccccc3n2)s1 (stereo not drawn) ?
VACV E9 pol inh: 69*

Results for COc1ccc(N=Cc2ccccc2F)cc1 ?
VACV E9 pol inh: 52*

How did CCOC(=O)c1sc(NC(=O)c2ccc(F)cc2)nc1-c1ccccc1 do in these assays?
VACV E9 pol inh: 96

How did O=c1c2ccccc2c(C=NCc2cccnc2)c(O)n1-c1ccccc1C(F)(F)F do in these assays?
VACV E9 pol inh: 104

What do the screens show for `Cc1cc(NC2=CC(=O)CCC2)ccc1I`?
VACV E9 pol inh: 99

What do the screens show for `c1cnc2c(CN3CCCCCC3)cccc2c1`?
VACV E9 pol inh: 106

What do the screens show for `COc1ccc(CC(=O)NC(C)C(c2cccs2)N2CCN(C)CC2)cc1OC` (stereo not drawn)?
VACV E9 pol inh: 100

How did Cc1nnc(Sc2cc(C(=O)NCc3ccccn3)c3ccccc3n2)s1 do in these assays?
VACV E9 pol inh: 98

How did Cc1ccc(/C=C2/SC(=Nc3ccc(O)cc3)NC2=O)o1 do in these assays?
VACV E9 pol inh: 102

How did OCCN(CCO)CC(O)Cn1c2ccccc2c2ccccc21 (stereo not drawn) do in these assays?
VACV E9 pol inh: 77*

How did O=C1CC(n2nc(C(O)c3ccccc3)n(-c3ccccc3)c2=S)C2COC1O2 (stereo not drawn) do in these assays?
VACV E9 pol inh: 98

Results for CCOC(=O)N1CCc2c(sc(NC(=O)CN3CCc4ccccc43)c2C#N)C1 ?
VACV E9 pol inh: 90

Results for COc1ccc2c(c1)c1nc(N(C)C)nc3c1n2CCN3C ?
VACV E9 pol inh: 11*

What do the screens show for `COc1ccc(C2(C#N)CCc3[nH]c4ccccc4c3C2)cc1OC` (stereo not drawn)?
VACV E9 pol inh: 99

Results for CC1CCN(C(=O)C2CCN(CC3CCCCC3)CC2)CC1 ?
VACV E9 pol inh: 102

What do the screens show for `Cc1nc2ccccn2c1-c1ccnc(=S)[nH]1`?
VACV E9 pol inh: 98

What do the screens show for `CC(C)C1Nc2ccc(C(=O)O)cc2C2C=CCC21` (stereo not drawn)?
VACV E9 pol inh: 78*

Results for O=c1cc(-c2ccccc2)[nH]c(=S)[nH]1 ?
VACV E9 pol inh: 100

Results for O=C1NC(=S)S/C1=C\C=C\c1ccccc1 ?
VACV E9 pol inh: 86*

What do the screens show for `O=C(COC(=O)c1cccc(Cl)c1)NC12CC3CC(CC(C3)C1)C2`?
VACV E9 pol inh: 104

How did Oc1c(Cl)cc(Cl)cc1/C=N/c1ccnn1-c1ccccc1 do in these assays?
VACV E9 pol inh: 90

What do the screens show for `CN1C(=O)/C(=C/c2ccccc2Cl)Sc2ccc(C(=O)O)cc21`?
VACV E9 pol inh: 46*

How did CCOc1ccc(-c2c(C#N)c(N)nc(SCC#N)c2C#N)cc1 do in these assays?
VACV E9 pol inh: 101

What do the screens show for `COc1ccc2c(c1)c1c3n2CCNC3CCC1` (stereo not drawn)?
VACV E9 pol inh: 92

What do the screens show for `Cc1cc(Cl)cc2sc(NC(=O)CCCCl)nc12`?
VACV E9 pol inh: 86

What do the screens show for `O=C(CSc1ccc2nnc(-c3ccc(F)cc3)n2n1)c1ccccc1`?
VACV E9 pol inh: 101

Results for O=S(=O)(c1cccc2cnccc12)N1CCCNCC1 ?
VACV E9 pol inh: 100

How did CC(C)(NO)C(=O)c1cc(C(C)(C)C)c(O)c(C(C)(C)C)c1 do in these assays?
VACV E9 pol inh: 100
